PubChem BioAssay (EPA / NIEHS)
Where “and” joins values, the source holds several entries; their conditions need not be identical. Equal entries are not always repeated. Records with an inconclusive call do not appear. Calls of active or inactive are those of the source. Rule for the calls, unless noted: active = hit-call score of the fitted dose curve at least 0.9, where 1 is the maximum; inactive = score below 0.9.

How the values were obtained:
[1] = BSK_3C_Proliferation: Cell Proliferation Assessment in the BioMAP Diversity Plus: 3C Assay (AID 2283006); conditions: primary human endothelial cells (HUVEC);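 for AC50: potency may reflect either rise or fall in cell number versus DMSO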
In short: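 HUVEC, sub-confluent; 48 h chemical exposure; 10% TCA fix, 0.1% SRB stain, A560 total protein. Gain or loss of signal fitted both directions vs DMSO control.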

[2] = BSK_3C_Vis: BioMAP Diversity Plus: 3C Assay for Morphology Visualization (AID 2283025); conditions: primary human endothelial cells (HUVEC);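 note: fitted both ways so gain or loss versus DMSO counts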;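 for AC50: light microscopy image of cell morphology used as background control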
In short: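 HUVEC, 3C system; light microscopy of morphology at 24 h post-dose. Bidirectional fit vs DMSO baseline. Secondary readout, background-control function.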

[3] = read-out: Transforming growth factor beta 1 (TGFb1), TGFB1 (gene 7040); test: BSK_BE3C_TGFb1: BioMAP Diversity Plus: BE3C Assay for Transforming growth factor beta 1 (TGFb1) Biomarker Activity (AID 2283036;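 note: TGF-b1 protein level measured by ELISA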); conditions: primary human bronchial epithelial cells; actives raise or lower the signal
In short: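 Read-out: ELISA for TGF-b1 in primary human bronchial epithelial cultures, 24 h post-dose. Bidirectional curve fitting vs DMSO control; gain or loss of signal both scored.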

[4] = BSK_CASM3C_SRB: Viability Assessment in the BioMAP Diversity Plus: CASM3C Assay (AID 2283050); conditions: primary human coronary artery smooth muscle cells;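 note: total protein by SRB staining as cytotoxicity measure in parallel cultures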
[5] = read-out: Transforming growth factor beta 1 (TGFb1), TGFB1 (gene 7040); test: BSK_KF3CT_TGFb1: BioMAP Diversity Plus: KF3CT Assay for Transforming growth factor beta 1 (TGFb1) Biomarker Activity (AID 2283072); conditions: primary human keratinocytes with fibroblasts; actives raise or lower the signal
In short: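 Read-out: ELISA for TGF-b1 in keratinocyte/foreskin fibroblast human skin co-culture, 24 h after dosing; bidirectional curve fit vs DMSO baseline; gain or loss of signal scored.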

CD40, CD40 (gene 958) = test: BSK_LPS_CD40: BioMAP Diversity Plus: LPS Assay for CD40 Biomarker Activity (AID 2283076); conditions: primary human HUVEC with PBMC; actives raise or lower the signal
In short: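 Primary human umbilical vein endothelial cells co-cultured with peripheral blood mononuclear cells, LPS-stimulated, were dosed with chemical and read 24 h later. CD40 levels were measured by ELISA and fitted bidirectionally against DMSO as negative control and baseline.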

CD69, CD69 (gene 969) = test: BSK_SAg_CD69: BioMAP Diversity Plus: SAg Assay for CD69 Biomarker Activity (AID 2283089); conditions: primary human HUVEC with PBMC; actives raise or lower the signal;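 for AC50: cell surface CD69 protein quantified by ELISA with fluorescence detection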
In short: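 HUVEC co-cultured with PBMC were dosed with chemical, and CD69 was measured by ELISA with fluorescence read-out 24 h later. Bidirectional curve fitting used DMSO as negative control and activity baseline.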

[6] = read-out: Monocyte Chemoattractant Protein-1 (MCP1), CCL2 (gene 6347); test: BSK_SAg_MCP1: BioMAP Diversity Plus: SAg Assay for Monocyte Chemoattractant Protein-1 (MCP1) Biomarker Activity (AID 2283090); conditions: primary human HUVEC with PBMC; actives raise or lower the signal
In short: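 Values derive from bidirectional fitting of ELISA-measured MCP1 against DMSO controls. Readings were taken 24 h after dosing human vascular endothelial cells co-cultured with peripheral blood mononuclear cells under superantigen stimulation.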

[7] = read-out: Monokine induced gamma interferon (MIG), CXCL9 (gene 4283); test: BSK_SAg_MIG: BioMAP Diversity Plus: SAg Assay for Monokine induced gamma interferon (MIG) Biomarker Activity (AID 2283092); conditions: primary human HUVEC with PBMC; actives raise or lower the signal
In short: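 HUVEC plus human PBMC co-culture, chemicals dosed and MIG (CXCL9) quantified by ELISA at 24 h. Bidirectional curve fitting against DMSO as negative control and baseline, so both gain and loss of signal count as activity.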

[8] = BSK_SAg_Proliferation: Cell Proliferation Assessment in the BioMAP Diversity Plus: SAg Assay (AID 2283095); conditions: primary human HUVEC with PBMC;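 note: relative cell number as total protein by SRB absorbance in sub-confluent culture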
In short: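 HUVEC/PBMC co-culture, 96-well. TCA-fixed (10%), 0.1% SRB stain, A560 at 96 h. Protein content used as viability readout; bidirectional fitting vs DMSO control.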

[9] = BSK_BT_PBMCCytotoxicity: PBMC Cytotoxicity Assessment in the BioMAP Diversity Plus: BT Assay (AID 2284225); conditions: primary human B cells with PBMC;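 note: PBMC viability measured by Alamar Blue dye reduction fluorescence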
In short: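 Primary human co-culture of B cells and PBMC, pre-dosed 1 h then activated with SEB and TSST-1. Cytotoxicity is taken from Alamar Blue dye reduction, added for 6 h at the end of a 90 h incubation.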

[10] = read-out: Secreted IgG (sIgG), gene 3500; test: BSK_BT_sIgG: BioMAP Diversity Plus: BT Assay for Secreted IgG (sIgG) Biomarker Activity (AID 2284226); conditions: primary human B cells with PBMC
In short: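 Human B cell/PBMC co-culture; compound exposure 24 h; sIgG by ELISA; gain-of-signal fit vs DMSO baseline.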

[11] = read-out: Interleukin 6 (IL6), IL6 (gene 3569); test: BSK_BT_xIL6: BioMAP Diversity Plus: BT Assay for Interleukin 6 (IL6) Biomarker Activity (AID 2284228); conditions: primary human B cells with PBMC
In short: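 Human B cell plus PBMC co-culture exposed to test chemical for 24 h; secreted IL-6 quantified by Luminex xMAP bead assay. Activity fitted in the positive direction against DMSO as negative control and baseline.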

[12] = read-out: Tumor necrosis factor (Homo sapiens) (UniProt P01375); test: BSK_BT_xTNFa: BioMAP Diversity Plus: BT Assay for Tumor necrosis factor alpha (TNF-alpha) Biomarker Activity (AID 2284230); conditions: primary human B cells with PBMC
In short: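 B cells with PBMC in co-culture, dosed and sampled at 24 h; secreted TNF-alpha measured by Luminex xMAP bead assay. Activity fitted in the gain direction against DMSO as negative control and baseline.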

[13] = read-out: Vascular cell adhesion molecule 1 (VCAM1), VCAM1 (gene 7412); test: BSK_MyoF_VCAM1: BioMAP Diversity Plus: MyoF Assay for Vascular cell adhesion molecule 1 (VCAM1) Biomarker Activity (AID 2284231); conditions: primary human lung fibroblasts
In short: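 Primary human lung fibroblasts were dosed with test chemical for 24 h, then cell-surface VCAM-1 was measured by ELISA. Activity was fitted in the positive direction against DMSO as negative control and baseline.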

[14] = read-out: Interleukin 17F (IL17F), IL17F (gene 112744); test: BSK_BT_xIL17F: BioMAP Diversity Plus: BT Assay for Interleukin 17F (IL17F) Biomarker Activity (AID 2284243); conditions: primary human B cells with PBMC
In short: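 B cell/PBMC co-culture (human primary), 24 h compound exposure; sIL-17F by Luminex xMAP; gain-of-signal fit vs DMSO baseline.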

[15] = read-out: Actin alpha 1 (ACTA1), ACTA1 (gene 58); test: BSK_MyoF_ACTA1: BioMAP Diversity Plus: MyoF Assay for Actin alpha 1 (ACTA1) Biomarker Activity (AID 2284244); conditions: primary human lung fibroblasts
In short: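 ELISA read-out of a-SMA in primary human lung fibroblast cultures, 24 h post-dosing. Activity scored in the positive direction versus DMSO baseline.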

[16] = target: Estrogen receptor (Homo sapiens) (UniProt P03372); test: ATG_ERa_TRANS: Attagene TRANS-FACTORIAL HepG2 Assay for human Estrogen Receptor alpha (ERa) (AID 2282970; active = hit-call score of the fitted dose curve at least 0.9, where 1 is the maximum); conditions: HepG2 Attagene TRANS ERa GAL4 reporter, mRNA
Estrogen receptor (Homo sapiens), sequence (P03372 whole entry, looked up, the tested form may be a part): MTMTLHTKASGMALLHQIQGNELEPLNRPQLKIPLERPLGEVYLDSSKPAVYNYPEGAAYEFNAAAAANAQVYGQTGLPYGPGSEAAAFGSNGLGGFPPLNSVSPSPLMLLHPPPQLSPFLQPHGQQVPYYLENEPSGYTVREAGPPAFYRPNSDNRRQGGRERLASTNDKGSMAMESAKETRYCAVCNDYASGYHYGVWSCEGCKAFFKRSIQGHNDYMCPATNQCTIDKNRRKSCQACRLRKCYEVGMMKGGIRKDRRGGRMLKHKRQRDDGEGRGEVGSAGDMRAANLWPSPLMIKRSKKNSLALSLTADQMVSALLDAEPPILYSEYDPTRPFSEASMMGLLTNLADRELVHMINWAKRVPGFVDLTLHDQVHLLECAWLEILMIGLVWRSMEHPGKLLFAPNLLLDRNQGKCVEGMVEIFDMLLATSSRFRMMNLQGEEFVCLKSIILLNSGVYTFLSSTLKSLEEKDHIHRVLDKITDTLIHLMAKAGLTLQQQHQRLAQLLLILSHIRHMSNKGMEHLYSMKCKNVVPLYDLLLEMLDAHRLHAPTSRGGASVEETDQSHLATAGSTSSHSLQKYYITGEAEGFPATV
In short: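 One of 30 multiplexed endpoints from a HepG2 TRANS system, this one reports ERa-Gal4-driven reporter mRNA. Transcripts were quantified 24 hours post-dosing by fluorescent RT-PCR and capillary electrophoresis, with activity scored as induction over DMSO.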

[17] = ATG_PPRE_CIS: Attagene CIS-FACTORIAL HepG2 Assay for human Peroxisome Proliferator-activated Response Element (PPRE) (AID 2282958); conditions: HepG2 PPRE cis-element reporter, Attagene transcription factor profiling; actives raise or lower the signal
In short: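 HepG2 cells transiently transfected with multiplexed cis-element reporter units measure endogenous transcription factor activity. After 24 h compound exposure, reporter mRNA is quantified by RT-PCR, 6-FAM labeling, HpaI digestion and capillary electrophoresis; bidirectional fits are made against DMSO baseline.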

[18] = target: Retinoic acid receptor alpha (Homo sapiens) (UniProt P10276); test: ATG_RARa_TRANS: Attagene TRANS-FACTORIAL HepG2 Assay for human Retinoic Acid Receptor alpha (RARa) (AID 2283005; active = hit-call score of the fitted dose curve at least 0.9, where 1 is the maximum)
Retinoic acid receptor alpha (Homo sapiens), sequence (P10276 whole entry, looked up, the tested form may be a part): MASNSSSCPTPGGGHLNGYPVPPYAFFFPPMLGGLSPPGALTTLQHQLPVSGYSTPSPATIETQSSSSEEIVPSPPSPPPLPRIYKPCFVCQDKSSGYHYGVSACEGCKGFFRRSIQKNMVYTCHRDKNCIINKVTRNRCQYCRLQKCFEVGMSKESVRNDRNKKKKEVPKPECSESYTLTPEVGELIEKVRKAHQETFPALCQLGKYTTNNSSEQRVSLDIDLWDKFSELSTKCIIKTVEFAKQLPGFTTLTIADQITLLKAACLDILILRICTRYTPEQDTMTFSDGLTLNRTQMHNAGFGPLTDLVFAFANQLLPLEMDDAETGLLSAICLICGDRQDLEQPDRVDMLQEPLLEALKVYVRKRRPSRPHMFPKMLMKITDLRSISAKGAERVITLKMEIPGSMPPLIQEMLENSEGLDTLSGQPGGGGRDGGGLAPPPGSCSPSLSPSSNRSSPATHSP
In short: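 Reporter transcripts, measured by RT-PCR with fluorescent labeling and capillary electrophoresis after 24 h dosing, reflect activity of an exogenous human RARa–GAL4 fusion in transiently transfected HepG2. Fitted for increase relative to DMSO.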

Measured: AC50

Tumor necrosis factor (Homo sapiens), sequence (P01375 whole entry, looked up): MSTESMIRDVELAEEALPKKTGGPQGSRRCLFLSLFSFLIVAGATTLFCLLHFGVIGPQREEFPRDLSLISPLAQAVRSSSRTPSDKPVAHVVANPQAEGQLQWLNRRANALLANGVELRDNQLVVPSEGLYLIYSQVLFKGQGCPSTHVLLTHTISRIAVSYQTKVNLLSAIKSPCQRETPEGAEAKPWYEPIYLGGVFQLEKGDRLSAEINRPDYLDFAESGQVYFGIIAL

Cc1cccnc1
inactive: [1] | [2] | [3] | [4] | [5] | CD40, CD40 (gene 958) | CD69, CD69 (gene 969) | [6] | [7] | [8] | [9] | [10] | [11] | [12] | [13] | [14] | [15]

CCC(C)=NO
inactive: [1] | [2] | [3] | [4] | [5] | CD40, CD40 (gene 958) | CD69, CD69 (gene 969) | [6] | [7] | [8]

CCC(C)NC(N)=O (stereo unspecified)
inactive: [16]

CC[N+](CC)(CC(=O)Nc1c(C)cccc1C)Cc1ccccc1 (tested in a mixture with another compound)
inactive: [1] | [4] | CD40, CD40 (gene 958) | CD69, CD69 (gene 969) | [6] | [7] | [8]

CCCCCCCCCCCCCCCCCC[N+](C)(C)C
active: [1] 1.36 µM | [2] 1.34 µM | [4] 5.94 µM | [5] 2.15 µM | CD40, CD40 (gene 958) 6.84 µM | CD69, CD69 (gene 969) 7.15 µM | [6] 6.02 µM | [7] 8.07 µM | [8] 0.995 µM | [9] 4.37 µM | [10] 0.706 µM | [11] 5 µM | [12] 2.62 µM | [13] 3.33 µM | [14] 2.08 µM | [15] 1.69 µM
inactive: [16] | [3]

Oc1ccc(Cl)cc1C1CCCC1
active: [16] 4.12 µM
inactive: [17]

CN(C)c1ccc(C(c2ccccc2)c2ccc(N(C)C)cc2)cc1
active: [1] 2.81 µM | [2] 13 µM | CD40, CD40 (gene 958) 20 µM | CD69, CD69 (gene 969) 20 µM | [6] 12.9 µM | [8] 11.7 µM | [9] 33.7 µM | [10] 11.8 µM | [11] 14.6 µM | [12] 33.1 µM | [14] 29 µM | [15] 32.7 µM
inactive: [3] | [5] | [7] | [13]

CC[N+](CC)(CC(=O)Nc1c(C)cccc1C)Cc1ccccc1
active: [2] 39.8 µM
inactive: [3] | [4] | [5] | CD40, CD40 (gene 958) | CD69, CD69 (gene 969) | [6] | [7] | [8] | [9] | [10] | [11] | [12] | [13] | [14] | [15]

COC(=O)/C=C\C(=O)OC
inactive: [1] | [2] | [3] | [4] | [5] | CD40, CD40 (gene 958) | CD69, CD69 (gene 969) | [6] | [7] | [8] | [9] | [12] | [13] | [15]
active: [10] 20 µM | [11] 14.5 µM | [14] 20 µM

COC(OC)C(C)c1ccccc1 (stereo unspecified)
inactive: [17] | [16]

c1cc(N(CC2CO2)CC2CO2)ccc1Cc1ccc(N(CC2CO2)CC2CO2)cc1 (stereo unspecified)
inactive: [17]

Oc1ccc(Oc2ccccc2)cc1
active: [16] 1.44 µM

O=[N+]([O-])c1ccccc1C(F)(F)F
inactive: [17] | [18]

CN(C)Cc1cc(C(C)(C)C)c(O)c(C(C)(C)C)c1
inactive: [17] | [1] | [4] | CD40, CD40 (gene 958) | [6] | [7]
active: CD69, CD69 (gene 969) 20 µM and 15.4 µM | [8] 17.5 µM and 20 µM

c1ccc2c(c1)Oc1ccccc1S2
active: [16] 27.9 µM

CC(C)CC(=O)O
inactive: [16]

CCCCCC1CCCC(=O)O1 (stereo unspecified)
inactive: [18]

CCCCCCCCCCC1CO1 (stereo unspecified)
active: [1] 14.7 µM | [2] 37.8 µM | [4] 31.6 µM | [5] 30.3 µM | CD69, CD69 (gene 969) 36.7 µM | [8] 32.5 µM | [13] 30.7 µM | [15] 33.5 µM
inactive: [3] | [6] | [7] | [9] | [10] | [11] | [12] | [14]

CC(=O)c1nccs1
inactive: [18]
active: [16] 39.3 µM

CCCC(=O)OC/C=C(\C)CCC=C(C)C
inactive: [17] | [16]

COc1ccccc1OCC(O)CO (stereo unspecified)
inactive: [17]

O=[N+]([O-])c1ccc2nc[nH]c2c1
inactive: [16]

CC1(C)S[C@@H]2[C@H](NC(=O)[C@H](N)c3ccccc3)C(=O)N2[C@H]1C(=O)O
inactive: [17]

NC(=O)c1ccc(N)cc1
inactive: [18]

NC(=O)c1ccc([N+](=O)[O-])cc1Cl
inactive: [17]
